# Source: PubChem (National Center for Advancing Translational Sciences (NCATS))
# FLuc counter – qHTS profiling assay for firefly luciferase inhibitor/activator using purifed enzyme and Km concentrations of substrates (counterscreen for miR-21 project). Luciferin 4-monooxygenase (Photinus pyralis), P08659. purified FLuc, Km substrates, luminescence inhibition. Potency, µM (series often up to 57.5 µM), actives largely listed as inhibitors. actives 6.9% (n = 360,000). AID 588342, 2011; further: nearly all actives have a fitted effect of over 55% in size
# Target sequence (P08659 whole entry, looked up): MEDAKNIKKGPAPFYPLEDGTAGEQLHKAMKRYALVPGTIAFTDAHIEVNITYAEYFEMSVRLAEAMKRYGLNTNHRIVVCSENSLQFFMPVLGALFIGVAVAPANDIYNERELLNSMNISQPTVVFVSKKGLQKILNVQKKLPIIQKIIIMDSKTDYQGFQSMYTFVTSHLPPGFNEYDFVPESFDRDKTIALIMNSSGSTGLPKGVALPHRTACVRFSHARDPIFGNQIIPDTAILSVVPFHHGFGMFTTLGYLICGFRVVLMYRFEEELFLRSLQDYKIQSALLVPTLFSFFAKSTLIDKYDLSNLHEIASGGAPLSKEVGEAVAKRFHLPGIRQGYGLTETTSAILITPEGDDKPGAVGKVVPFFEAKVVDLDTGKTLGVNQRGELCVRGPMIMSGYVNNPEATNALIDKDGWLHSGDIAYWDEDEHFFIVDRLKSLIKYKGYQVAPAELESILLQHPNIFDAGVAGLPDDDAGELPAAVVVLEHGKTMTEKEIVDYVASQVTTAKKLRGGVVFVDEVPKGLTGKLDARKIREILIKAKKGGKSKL
#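 Purified P. pyralis luciferase, 10 nM final, with Km-level 10 uM D-luciferin and 10 uM ATP in 50 mM Tris acetate pH 7.5, 10 mM Mg acetate, 0.01% Tween-20, 0.05% BSA; 6-point qHTS titration about 60 µM downward; luminescence read.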
# NPC1 prom act – qHTS Assay for NPC1 Promoter Activators; Huh7 NPC1 promoter luciferase reporter, 24 h; Potency, µM (titrated, usually from 9.22 µM), usual class: activators; actives 2.4% (n = 320,000); further: nearly all actives have a fitted effect of over 60% in size
#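 Huh7 cells stably carrying NPC1 promoter–luciferase, plated in Opti-MEM with 10% FBS for 2 h, were exposed to compound in DMSO for 24 h at 37 °C; luciferase reagent was added for 10 min and luminescence read.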
# Rab9 prom act – qHTS Assay for Rab9 Promoter Activators; Potency, µM (top dose mostly 9.22 µM), actives largely listed as activators; actives 2.8% (n = 320,000); Huh7 Rab9 promoter-luciferase reporter, luminescence, 24 h; further: nearly all actives have a fitted effect of over 60% in size
#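 Quantitative HTS format; Huh7 Rab9-luciferase reporter cells (1500/well) receive compound 2 h post-plating, incubate 24 h at 37 °C, then get luciferase reagent for 10 min before luminescence reading.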
# SMN2 splice up – qHTS Assay for Enhancers of SMN2 Splice Variant Expression; HEK293 SMN2-luciferase splicing reporter, luminescence, 30-36 h; actives 2.8% (n = 210,000); Potency, µM (top dose mostly 46.1 µM), hits mostly activators; further: nearly all actives have a fitted effect of over 55% in size
#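 qHTS luciferase splicing reporter: luminescence rises when SMN2 exon 7 is included in transfected HEK293 cells. Compound exposure lasted 30-36 h at 37C, with 4.5 mM final sodium butyrate as control, followed by a ONE-Glo read.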
# Luc counter – Counterscreen for Luciferase (Kinase-Glo TM) Inhibition; actives 0.28% (n = 200,000); Potency, µM (doses to about 38.3 µM), hits mostly inhibitors; Kinase-Glo luciferase, ATP luminescence, 8 min; Luciferin 4-monooxygenase (Photuris pensylvanica), Q27757; further: nearly all actives have a fitted effect of over 60% in size
#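 Compound is pinned into ATP-containing buffer (10 uM ATP, imidazole pH 7.2, 7 mM MgCl2). Kinase-Glo luciferase reagent is then added. Light output is recorded following an 8-min room-temperature incubation.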
# ELG1 genotoxic – qHTS screen for small molecules that induce genotoxicity in human embryonic kidney (HEK293T) cells expressing luciferase-tagged ELG1; Potency, µM (titrated, usually from 46 µM), actives largely listed as activators; actives 1.3% (n = 330,000); AID 504466, 2011; HEK293T ELG1-luciferase reporter, luminescence, 16 h; further: nearly all actives have a fitted effect of over 60% in size
#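 Luminescence read-out: rising ELG1-luciferase signal, reflecting elevated ELG1 protein under genetic stress, flags genotoxic compounds. Cells were treated for 16 hr at 37 °C before ONE-Glo detection.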
# A number is an active result; . = inactive; ? = inconclusive; / = no result shown; ! = not confirmed by another sample; [ ] = another dose, or the depositor's remark. Most compounds without a hit are left out; they make up all but 7.3% or so of the library. The call rests on the fitted dose curve; in most records, active means well fitted curve in the direction sought with a large enough effect; inconclusive means small, poorly fitted or top-dose-only effect, or another doubt; inactive means no such curve, though single readings can be large; an effect the other way counts as inactive or inconclusive.
SMILES,FLuc counter,NPC1 prom act,Rab9 prom act,SMN2 splice up,Luc counter,ELG1 genotoxic
COc1ccc(Nc2nnc(SCC(=O)N3CCCC3)s2)cc1,17µM,.,.,.,.,.
CCOc1ccc(NC(=O)CN2C(C(=O)OC)=C(c3ccccc3)c3cc(Cl)ccc3S2(=O)=O)cc1,.,/,/,.,/,/
CCN(CC)S(=O)(=O)c1cc(NC(=O)CSc2nnc(-c3cccs3)o2)ccc1C,.,.,.,.,.,.
Oc1ccc(/C=N/NC(=S)Nc2cccnc2)cc1,6.7µM,3.2µM,?,/,/,?
CCOc1ccc(OCC)c(NC(=O)CN(C)S(=O)(=O)c2ccc3[nH]c(=O)oc3c2)c1,.,/,/,/,/,/
O=C(NC(=S)Nc1ccc2[nH]ncc2c1)c1ccccc1,?,?,?,.,.,.
CC(NC(=O)c1ccc(Cn2c(SCc3ccccc3)nc3cccnc32)cc1)c1ccccc1 (configuration not stated),.,/,/,/,/,/
Nc1nnc(SCC(=O)Nc2nnc(-c3ccccc3)o2)s1,?,.,.,/,/,.
C/C(=N\Nc1nncc2ccccc12)c1ccc(OCC(=O)N(C)C)cc1,12µM,.,?,/,/,.
Cc1ccc(NC(=S)N/N=C/c2c(C)[nH]c3ccccc23)cc1,19µM,.,.,.,.,.
O=C(Nc1cnc2ccccc2c1)c1cccnc1,11µM,3.2µM,2.2µM,13µM,.,4.6µM
COc1ccc(OCC(=O)Nc2ccc(NC(=O)c3ccco3)cc2)cc1,.,.,.,28µM,.,?
CC(=O)c1cc(-c2ccc(F)cc2)n(CC(=O)NC2CCCCCC2)c1C,.,/,/,/,/,/
COc1cc(NS(=O)(=O)c2ccc(NC(=S)NC(=O)/C=C/c3ccc(OC)c(OC)c3)cc2)ncn1,.,.,.,.,.,.
CS(=O)(=O)c1ccccc1C(=O)Nc1nc2ccccc2[nH]1,.,.,.,/,/,.
O=C(Cc1cccs1)Nc1nc(-c2ccccc2)cs1,15µM,.,.,.,.,.
CC(C)N=C=NC(C)C,/,/,/,.,/,/
COc1ccc(/C=N/Nc2ncc(Br)cn2)c(OC)c1,2.69µM,.,?,22.4µM,.,7.3µM
Cc1ccc(NC(=O)CCS(=O)(=O)c2ccc(Br)s2)c(Br)c1,.,/,/,.,/,/
CC(C)(C)c1ccc(C(=O)Nc2cccc(-n3cnnn3)c2)cc1,0.6µM,?,?,/,/,.
CCCCCCN(C(=O)CCCCCN1C(=O)NC(c2ccc(-c3ccccc3)cc2)C(C(=O)OCc2ccccc2)=C1C)C(C(=O)NCCCC)c1ccc(OCC(=O)O)c(C(=O)O)c1 (configuration not stated),/,/,/,.,.,/
Cc1c(C(=O)OC2CCC(C)CC2)[nH]c2c1C(=O)CCC2 (configuration not stated),4.3µM,0.5µM,0.45µM,2.5µM,.,2.6µM
O=C1/C(=C/c2cccnc2)SC(=S)N1CCc1ccccc1,11µM,.,.,/,/,?
COCCCN(Cc1ccco1)C(=O)c1cc2c(s1)-c1ccccc1OC2,?,/,/,.,/,/
Cc1ccc(C(=O)OC[C@H]2O[C@H](Cl)C[C@@H]2OC(=O)c2ccc(C)cc2)cc1,/,/,/,.,.,/
SMILES,FLuc counter,NPC1 prom act,Rab9 prom act,SMN2 splice up,Luc counter,ELG1 genotoxic
CCCN1CCN(CCCNC(=O)c2cc3c(=O)n(C)c4ccccc4c3n2C)CC1,.,.,.,.,.,?
COc1ccc(CCNC(=O)c2ccc(SC)cc2OC)cc1,.,.,.,.,.,.
CC(C)c1cccc2cc3c(nc12)-c1cccc(=O)n1C3,/,/,/,.,.,/
O=C(Nc1ccccc1O)c1ccc(Cl)cc1,27µM,3.2µM,?,.,.,?
Cc1cc(C)cc(NC(=O)c2cc(S(=O)(=O)N3CCCCC3)c[nH]2)c1,.,/,/,/,/,/
Cc1[nH]n(-c2ccccc2)c(=O)c1N=Nc1ccc2c(c1)OCCO2,6µM,?,4µM,18µM,.,?
COc1ccc(C(=O)COC(=O)CCCC(=O)Nc2ccc(C(C)=O)cc2)cc1,5.36µM,/,/,.,/,/
C/C(=N\N1C(=O)c2ccccc2NC1c1ccco1)c1ccccc1O (configuration not stated),?,?,0.35µM,4µM,.,?
CCCc1nnc(NC(=O)c2cccc(OC)c2)s1,23.9µM,3.16µM,4.47µM,?,.,?
Cc1ccc(NC(=O)Cc2c(O)c3ccccc3[nH]c2=O)c(C)c1,17µM,.,.,/,/,.
O=C(NCc1ccncc1)Nc1cccc(Cl)c1,.,.,.,.,.,.
CC(C)OC(=O)Cc1nc2sc(-c3ccccc3)cc2c(=O)[nH]1,16.9µM,?,4.47µM,/,/,?
CC(=O)Nc1ccc2c(c1)ncn2-c1ccc(C)cc1,5.4µM,1.1µM,1.8µM,8.9µM,.,9.2µM
Cc1ccc2nc(SCC(=O)N3CCOCC3)[nH]c2c1,6.75µM,2.51µM,1.58µM,?,.,9.2µM
CCOc1ccc(CN2C(=O)c3ccccc3Sc3ccc(C(=O)NC4CCC(C)CC4)cc32)cc1 (configuration not stated),.,/,/,.,/,/
COc1cccc(NC(=O)c2oc3ccccc3c2NC(=O)c2ccccc2C)c1,.,/,/,.,/,/
CN(C)c1ccc(/C=C2/C(=O)Nc3ccccc32)cc1,/,/,/,/,.,/
COc1ccc(N2CCN(C(=O)C3CCN(S(=O)(=O)c4cccc5nonc45)CC3)CC2)cc1,.,/,/,/,/,/
COc1ccc(C(=O)Cn2cnc3ccccc3c2=O)cc1,13µM,?,3.2µM,/,/,?
Cc1ccc(SSc2cc(C)ccc2N)c(N)c1,4.8µM,1.1µM,0.79µM,/,/,.
CCC(C)Nc1ncnc2c1cnn2Cc1ccc(Cl)cc1 (configuration not stated),.,.,.,.,.,.
Cn1c(=O)c2c(ncn2CCSS(=O)(=O)O)n(C)c1=O,/,/,/,.[9.22 µM],.[7.66 µM],/
Cc1ccc(OCCCn2c(-c3ccc(Cl)cc3)nc3ccccc3c2=O)c(C)c1,.,/,/,.,/,/
Fc1ccccc1C1CCN(Cc2nc(CC3CC3)no2)C1 (configuration not stated),17µM,?,?,/,/,?
CN(CC(=O)Nc1ccc(Cl)c(C(F)(F)F)c1)C(=O)CCNC(=O)c1ccco1,.,.,.,/,/,.
CC(C)(C)OC(=O)C1=NOC2(C=CC(=O)C=C2)C1,/,/,/,.,.,/
CC(=O)Nc1ccc(NC(=O)C2CCCCC2C(=O)O)cc1 (configuration not stated),.,.,.,.,.,.
